{
  "source": "PubChem BioAssay (NCI)",
  "note": "The panel holds about 83,000 compounds, 20% with a hit somewhere; the sample as a whole holds those more often.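 Testing used 96-well plates and a 48-hour single-concentration exposure. Example: -40 means 40% of the starting cells died.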 Calls of active or inactive are those of the source. Rule for the calls: active = growth percent below 10; inactive = the rest.",
  "data": [
    {"system": "K-562 leukemia", "assay": "NCI-60 one-dose screen, 48 h (100 = growth as untreated, 0 = no growth, -100 = all killed)", "conditions": "10 µM unless noted", "values": [
      {"molecule": "O=c1oc2c(cnc3ccccc32)cc1-c1cccc(Cl)c1", "growth": "89% (inactive)"},
      {"molecule": "CCOC(=O)c1c(C)nc2c(c1N)C(=O)C(=O)N2Cc1ccc(OC)cc1", "growth": "28.8% (inactive)"},
      {"molecule": "CCNC(=O)N1CCc2c(Br)c3c(c(OC)c2C1Cc1ccc(OC)cc1)OCO3", "note": "(stereo not given)", "growth": "20% (inactive)"},
      {"molecule": "COc1cc2c(c(OC)c1OC)CCC(c1cccc(C(=O)Nc3ccc(Br)cc3)c1)O2", "note": "(stereo not given)", "growth": "40.4% (inactive)"},
      {"molecule": "OC1CSSC1Cn1cnc2c(Nc3ccc(OCc4cccc(F)c4)c(Cl)c3)ncnc21", "note": "(stereo not given)", "growth": "-56.7% (active)"},
      {"molecule": "Cc1ccc(OCCOCCOCCOc2ccc(C)n(O)c2=S)c(=S)n1O", "growth": "18.9% (inactive)"},
      {"molecule": "C=CN(C(=O)N1CCN(c2cc3c(cc2F)c(=O)c(C(=O)O)cn3C2CC2)CC1)c1nc(-c2ccc(Cl)cc2)cs1", "growth": "47.6% (inactive)"},
      {"molecule": "C#CCOc1cccc(Nc2ncnc3cc(NC(=O)CCl)ccc23)c1", "growth": "-43% (active)"},
      {"molecule": "Cc1nc2ccccc2c(/C=C/c2ccc(F)cc2)c1C(=O)/C=C/c1ccccc1", "growth": "6.31% (active)"},
      {"molecule": "COc1cc(/C=C/C(=O)N2CCN(C(=O)c3cc(OC)c(OC)c(OC)c3)CC2)ccc1OCCCOc1cc2c(cc1OC)C(=O)N1CCC[C@H]1C=N2", "growth": "1.04% (active)"},
      {"molecule": "O=C(NC1CCC(Br)CC1)C1CCCC(S(=O)(=O)NC2CCCCC2)C1", "note": "(stereo not given)", "growth": "8.64% [25 µM] (active)"},
      {"molecule": "COc1cc(/C=C/c2cn[nH]c2-c2ccc(C)cc2)cc(OC)c1OC", "growth": "15.5% (inactive)"},
      {"molecule": "COc1ccc(C/C(C)=C(\\c2ccc(Cl)cc2)c2ccc(OCCN3CCCC3)cc2)cc1", "growth": "13% (inactive)"},
      {"molecule": "CN(C)Cc1ccc(NC(=O)c2cncc(C#Cc3cnc(N)c4ncccc34)c2)cc1C(F)(F)F", "growth": "-26.1% (active)"},
      {"molecule": "COC(=O)c1c(C)nc(C)c2c1C(=O)C=C(NCc1ccccc1)C2=O", "growth": "69.1% (inactive)"},
      {"molecule": "N#CSc1c[nH]c2ccc(/C=C/C(=O)/C=C(O)/C=C/c3ccc4[nH]cc(SC#N)c4c3)cc12", "growth": "-15.2% (active)"},
      {"molecule": "Cc1ccc(-c2nc(SCC(=O)N3CCN(c4cc5c(cc4F)c(=O)c(C(=O)O)cn5C4CC4)CC3)nc(Cl)c2C#N)cc1", "growth": "98.2% (inactive)"},
      {"molecule": "COC(=O)/C=C1/SC(=NCc2ccccc2)N(CCc2c[nH]c3ccccc23)C1=O", "growth": "48.5% (inactive)"},
      {"molecule": "C=C(C)[C@@H]1CC[C@]2(C(=O)N3CCN(C)CC3)CC[C@]3(C)[C@H](CC[C@@H]4[C@@](C)(CCC(=O)O)[C@H](C(=C)C)CC[C@]43C)[C@@H]12", "growth": "58% (inactive)"},
      {"molecule": "Nc1[nH]nc2nc(-c3ccccc3)n3c4ccccc4nc3c12", "growth": "106% (inactive)"},
      {"molecule": "CN1CCOCCN(C)Cc2ccc3ccc(cc3c2)CN(C)CCOCCN(C)Cc2ccc3ccc(cc3c2)C1", "growth": "-10.3% (active)"},
      {"molecule": "COc1ccc(/C=N/Nc2c3ccccc3nc3ccccc23)cc1", "growth": "87.9% (inactive)"},
      {"molecule": "C=C1C(=O)O[C@H]2[C@H]1CC/C(CNC(=O)Cc1c[nH]c3ccccc13)=C\\CC[C@@]1(C)O[C@@H]21", "growth": "-12.2% (active)"},
      {"molecule": "COc1ccc2c(c1)CC[C@@H]1[C@@H]2CC[C@]2(C)c3c(cc(C#N)c4c3sc3ccccc34)C[C@@H]12", "growth": "88.5% (inactive)"},
      {"molecule": "O=C(c1c[nH]c2ccccc12)c1n[nH]c(=S)n1-c1ccc([N+](=O)[O-])cc1", "growth": "83.3% (inactive)"},
      {"molecule": "Cc1c2cnccc2c(C)c2c1c1cc(CO)ccc1n2C", "growth": "1.71% (active)"},
      {"molecule": "COc1cc(-c2nccc3[nH]c(-c4cccc5[nH]ccc45)nc23)cc(OC)c1OC", "growth": "8.35% (active)"},
      {"molecule": "Clc1ccc(-c2nc(C(Cl)Cl)nc3cc(-c4ccccc4)nn23)cc1", "growth": "33.2% (inactive)"},
      {"molecule": "CC1=Nc2cnc(Nc3ccc(N4CCCCC4)cc3)nc2Nc2ccccc21", "growth": "34.7% (inactive)"},
      {"molecule": "CN(C)c1ccc([C@@H](C(=O)Nc2cccc([N+](=O)[O-])c2)N(C(=O)c2cc3ccccc3[nH]2)c2cccc([N+](=O)[O-])c2)cc1", "growth": "100% (inactive)"},
      {"molecule": "O=C(CSc1nnnn1-c1ccccc1)Nc1ccc(Oc2ccccc2)cc1", "growth": "120% (inactive)"},
      {"molecule": "COc1cc(/C=C/C(=O)c2cccc(-n3cc(-c4ccc(Cl)cc4)[nH]c3=O)c2)ccc1O", "growth": "17.9% (inactive)"},
      {"molecule": "Oc1c(CN2CCC(N3CCOCC3)CC2)cc(Cc2cc(CN3CCC(N4CCOCC4)CC3)c(O)c3ncccc23)c2cccnc12", "growth": "11.1% (inactive)"},
      {"molecule": "c1ccc2cc(Cn3cc(CSc4nc5ccccc5s4)nn3)ccc2c1", "growth": "97.4% (inactive)"},
      {"molecule": "CN(C)Cc1cc(C(C)(C)C)cc(Br)c1O", "growth": "106% (inactive)"}
    ]}
  ]
}
